Sampled rows, rich in hits. Any-hit rate of the full collection: about 21%.
Cycloheximide cs = affects cycloheximide protein synthesis inhibition readout, counter-screen; max response, %; 300,000 tested, 12% active; AID 2314; cell reporter, cycloheximide protein synthesis inhibition counterscreen; in the data active = max response mostly above about 13%, no sharp cut-off; inactive = mostly below about 14%; also: read at 38.3 µM for the half of the compounds with a filed dose
Sm TGR block = S. mansoni TGR enzyme inhibition; purified TGR, DTNB reduction, TNB absorbance 405 nm; Potency, µM (top dose mostly 114 µM), usual class: inhibitors; 360,000 tested, 3% active; AID 485364; also: nearly all actives have a fitted effect of over 60% in size
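First, TGR (20 nM dispensed) and NADPH were mixed with compound. Second, a 15 min room-temperature incubation followed. Third, further NADPH and then DTNB were added to start the reaction. Finally, TNB absorbance was monitored kinetically.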
Pf growth 48h = P. falciparum growth inhibition at 48 hours (one generation) | P. falciparum luciferase growth in erythrocytes, 48 h | Potency, µM (doses to about 28.7 µM), actives largely listed as inhibitors | 310,000 tested, 5.9% active
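In quantitative HTS format, infected erythrocytes bearing luciferase-reporter parasites were treated for a single generation at 37 C. Luminescence after adding detection reagent served as the growth measure.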
Shiga toxin inh = Shiga toxin inhibition; 290,000 tested, 9.2% active; Vero cells, Shiga toxin protein synthesis inhibition reporter; AID 2315; inhibition, % at 38.7 µM; in the data active = inhibition mostly above about 28%, no sharp cut-off; inactive = mostly below about 43%
NS1 function inh = inhibitors of influenza NS1 protein function; Potency, µM (doses to about 46.1 µM); 270,000 tested, 0.4% active; calls by dose curve; also: actives are rising curves; nearly all actives have a fitted effect of over 50% in size
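Growth recovery, yeast-based: influenza A NS1 expressed in S. cerevisiae causes slow growth, and suppressors are detected by OD600. The parent strain without NS1 is used as positive control.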
Pf growth 96h = P. falciparum growth inhibition at 96 hours | P. falciparum luciferase reporter growth, 96 h | Potency, µM (doses to about 28.7 µM), most hits filed as inhibitors | 320,000 tested, 6.9% active | AID 504834
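Luminescence readout: decreased luciferase signal marks inhibited growth of reporter-expressing P. falciparum in infected red cells (2% hematocrit, 0.05% parasitemia final), exposed to compound two generations (96 h, 37 C, 5% CO2).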
A number is an active result; n = inactive; u = inconclusive; x = no result given. Unless noted, calls follow the shape of the dose curve; as a rule, active = well fitted curve in the direction sought with a large enough effect; inconclusive = small, poorly fitted or top-dose-only effect, or another doubt; inactive = no such curve, though single readings can be large; an effect the other way counts as inactive or inconclusive.

SMILES	Cycloheximide cs	Sm TGR block	Pf growth 48h	Shiga toxin inh	NS1 function inh	Pf growth 96h
COc1cccc(NS(=O)(=O)c2ccc3[nH]cc(C(=O)NCCc4ccc(C)cc4)c(=O)c3c2)c1	x	n	u	x	x	11.7µM
Cc1[nH]c(-c2ccccn2)nc(=S)c1Cl	n	n	u	n	n	u
Cc1ccc2oc(=O)c3cc(C(=O)NCCCOC(C)C)sc3c2c1	x	n	x	x	x	x
CCc1ccc(Nc2sc(C(=O)c3ccc(F)cc3)c(N)c2S(=O)(=O)c2ccccc2)cc1	x	n	x	x	x	x
CC(Oc1ccc(Br)cc1)C(=O)O/N=C(\N)c1ccncc1 (stereo not drawn)	n	n	n	n	n	n
CC(=O)Nc1ccc(C2(c3ccc(NC(C)=O)cc3)NC(=O)c3ccccc32)cc1	n	n	1.3µM	n	n	n
Oc1ccc(Cn2ccnc2)c2cccnc12	n	22µM	3.7µM	n	n	n
CC1C(c2ccccc2)N(C)C(c2ccccc2)CC1(O)c1ccccc1 (stereo not drawn)	n	n	n	n	n	x
CCc1nc2nc(C)c(NS(=O)(=O)c3ccc(C(C)(C)C)cc3)c(=O)n2[nH]1	x	n	x	x	x	x
c1ccc2c(Cn3ccnc3)c[nH]c2c1	n	n	n	n	n	u
O=C(O)CCC(=O)Nc1cccc(-c2nnc(-c3ccccc3)o2)c1	n	25.1µM	n	n	n	u
COc1cc(CN2CCC(n3nccc3NC(=O)c3ccccc3OC)CC2)ccc1F	n	n	u	n	n	n
CC(C)NC(=O)/C(C#N)=C\c1ccc(N(C)C)o1	n	n	u	n	n	n
COc1ccc(-n2cc(CNC3CCC(O)CC3)c(-c3cccc(F)c3)n2)cc1 (stereo not drawn)	n	n	u	n	n	u
COc1ccc(C(O)Cn2ccsc2=NC(C)=O)cc1 (stereo not drawn)	n	n	n	n	n	n
NC(=O)SCC(=O)Nc1ccc2ncccc2c1	x	x	x	x	n	x
CCOC(=O)c1c(C)nc2ccccn12	n	n	n	n	n	x
Brc1ccc2nc(CSc3ncn[nH]3)cn2c1	16	n	n	84	n	n
COc1ccccc1Cn1c(/C=C/c2ccccc2)nc2ccccc21	74.0	n	u	87.4	n	u
c1ccc(CCNc2ncnc3nc[nH]c23)cc1	38	n	n	45	n	n
Cc1ccccc1NS(=O)(=O)c1ccc2[nH]cc(C(=O)NC3CCCCC3)c(=O)c2c1	x	n	11.7µM	x	x	11.7µM
COc1cccc(OCCCn2ccnc2)c1	n	n	n	n	n	n
CC1CCCCN1CCNC(=O)C1CCN(S(=O)(=O)c2cccc3cccnc23)CC1 (stereo not drawn)	n	n	u	n	n	4.65µM
COc1cccc(Cn2c(SCC(=O)N(C)c3ccccc3)nc3ccccc32)c1	x	n	x	x	x	x
Cc1cc(C)nc(SCc2cn3cc(Cl)ccc3n2)n1	n	n	n	n	n	n
SMILES	Cycloheximide cs	Sm TGR block	Pf growth 48h	Shiga toxin inh	NS1 function inh	Pf growth 96h
Cc1oc(C(C)(C)C)cc1-c1cc(NC(=O)c2ccc([N+](=O)[O-])cc2)n[nH]1	n	n	1.9µM	n	n	2.3µM
Clc1ccccc1-c1nc2ccccc2c2nc3ccccc3n12	n	n	n	n	n	n
COc1ccc2c(C)cc(SCC(=O)N(C)C3CCS(=O)(=O)C3)nc2c1 (stereo not drawn)	n	n	n	n	x	u
CC(C)(C)OC(=O)N[C@H](C(=O)OC(C)(C)C)c1ccc2c(c1)OCO2	x	n	12µM	x	x	u
Clc1ccc2nc(N3CCCCC3)[nH]c2c1	37	n	n	80	n	n
CCc1cc(=O)oc2c(CN3CCCC3)c(O)c(Cl)cc12	n	n	n	n	n	x
CCC1(c2ccccc2)NC(=O)N(CC(=O)Nc2cc(S(=O)(=O)N3CCCCCC3)ccc2OC)C1=O (stereo not drawn)	x	n	9.3µM	x	x	7.4µM
S=c1nc2ccccc2c2nc(-c3ccccc3)[nH]n12	n	n	4.65µM	n	n	n
Nc1ccc2nc(-c3ccccn3)[nH]c2c1	29	n	u	53	n	u
COc1ccc(C(=O)COC(=O)CCn2nnc(-c3cccc(O)c3OC)n2)cc1	n	n	n	n	n	12µM
COc1ccc(CCNC(=O)CSc2ccsc2[N+](=O)[O-])c(OC)c1	n	n	u	n	x	1.7µM
Cc1oc2c(CN3CCCCC3)c(O)ccc2c(=O)c1-c1ccc(Cl)cc1	n	n	1.7µM	n	n	u
Oc1ccccc1O	x	15.8µM	u	x	n	n
CCOc1ccc(C(=O)Nc2ccc3c(c2)N(C(C)=O)CCC3)cc1OCC	x	n	x	x	x	x
CC(=O)Nc1ccccc1	x	x	n	x	x	u
CC(=O)c1c(C)[nH]c(C(=O)NCCC2=CCCCC2)c1C	49	n	x	105	n	u
c1ccc2c(c1)nnn2-c1ncnc2sccc12	34	n	n	62	x	n
Cc1ccccc1NCc1ccc(O)c2ncccc12	n	n	u	n	n	n
NCCc1ccc(O)c(O)c1	n	14.1µM	u	n	n	u
CCN(CC)c1nc2ccccc2n(Cc2cccc(OC)c2)c1=O	n	n	u	n	n	1.5µM
O=C(c1ccco1)N1CCN(C(=O)c2cc(-c3ccccc3)nc3ccccc23)CC1	19	n	n	n	n	n
CCNC(=S)NNC(=O)c1cc(C)on1	n	n	n	n	n	n
Nc1nc(N)nc(-c2ccccn2)n1	n	n	n	n	n	u
N=C(N)SCCc1ccncc1	x	x	x	x	n	x
O=C(CNC(=O)N1CC(=O)Nc2ccccc21)Nc1cc(Cl)ccc1Cl	n	n	n	n	n	n
SMILES	Cycloheximide cs	Sm TGR block	Pf growth 48h	Shiga toxin inh	NS1 function inh	Pf growth 96h
OCCC1CN(Cc2cccn2-c2nccs2)CCN1Cc1ccc(F)c(F)c1 (stereo not drawn)	n	u	u	n	n	13.1µM
Nc1nc2c(C(=O)N3CCOCC3)nnn2c2ccccc12	21	n	n	60	n	n
Cc1cc(C(=O)OCC(=O)c2cccc([N+](=O)[O-])c2)c2cccc(C)c2n1	n	n	u	n	n	0.41µM
O=C(Cc1ccc([N+](=O)[O-])cc1)NNC(=O)c1ccc2c(c1)OCO2	n	n	n	n	n	u
CCn1ncc(/C=N/NC(=O)c2ccc3c(c2)OCO3)c1C	n	n	n	n	n	n
Cc1cc(NC(=O)c2ccc3c(c2)OCCO3)no1	n	n	u	n	n	n
